# Assay results: PubChem BioAssay
# Results filed as inconclusive are left out. Active and inactive are the calls of the source.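 The calls were made as follows, unless noted: active = normalized viability below 100% at a tested concentration; inactive = the rest.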
# Assays:
# [1] = growth inhibition of DIPG glioma cells, dose response, cell-based, SU-DIPG-XVII, MIPE5.0, CellTiter-Glo, qHTS (AID 1347060; cut-off not given, nearly all actives have AC50 up to about 26 µM;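 as to AC50: cells exposed to compound for 48 hours before viability readout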); settings: SU-DIPG-XVII viability, CellTiter-Glo ATP luminescence
# [2] = JHH-DIPG-1 glioma cell viability, MIPE5.0 library, CellTiter-Glo luminescence, qHTS (AID 1347067; cut-off not given, nearly all actives have AC50 up to about 26 µM;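 also: cells exposed to compound for 48 hours before readout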); settings: JHH-DIPG-1 glioma viability, CellTiter-Glo ATP luminescence
# [3] = SU-DIPG-XXV glioma cell viability, MIPE5.0 library, qHTS (AID 1347068; cut-off not given, nearly all actives have IC50 up to about 30 µM;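 as to IC50: cells exposed to compound for 48 hours before viability readout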)
# [4] = sensitizers of A549 cells to miR-34 induction, primary screen, imaging, A549 dox-inducible miR-34, nuclei and caspase counts (AID 1347080;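 active = compounds whose cell count with miR-34 switched on is under 0.7 times the count with it off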); settings: A549 miR-34 inducible, Hoechst nuclei count, 48 h
# [5] = survival rescue of mitochondrial mutant cells in low glucose, primary screen, MELAS cybrids, Rieske KO mouse fibroblasts, CellTiter-Glo (AID 1508586;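 active = mean z-score across replicates of 1.96 or higher in either the MELAS or the Rieske mutant cell line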;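 also: z relative to plate mean and SD of compound and empty wells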)
# [6] = ovarian cancer cell viability with rucaparib, profiling panel, oncology-focused library, rucaparib conditional (AID 1508598); settings: patient-derived ovarian cancer cells, CellTiter-Glo viability, 144 h, stronger effect = lower value
# [7] = growth inhibition of DIPG glioma cells, dose response, cell-based, SU-DIPG-XIII, MIPE4.0, CellTiter-Glo, qHTS (AID 1347061; cut-off not given, nearly all actives have AC50 up to about 37 µM;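 also: cells exposed to compound for 48 hours before readout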); settings: SU-DIPG-XIII viability, CellTiter-Glo ATP luminescence
# [8] = growth inhibition of DIPG glioma cells, dose response, cell-based, JHH-DIPG-1, MIPE4.0, CellTiter-Glo, qHTS (AID 1347062; cut-off not given, nearly all actives have AC50 up to about 27 µM;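 as to AC50: cells exposed to compound for two days before readout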); settings: JHH-DIPG-1 viability, CellTiter-Glo ATP luminescence
# [9] = growth inhibition of DIPG glioma cells, dose response, cell-based, SU-DIPG-IV, MIPE4.0, CellTiter-Glo, qHTS (AID 1347063; cut-off not given, nearly all actives have AC50 up to about 30 µM;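 also: compound exposure lasted 48 hours before the viability readout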); settings: SU-DIPG-IV viability, CellTiter-Glo ATP luminescence
# [10] = growth inhibition of DIPG glioma cells, dose response, cell-based, SU-DIPG-XIII, MIPE5.0, CellTiter-Glo, qHTS (AID 1347064; cut-off not given, nearly all actives have AC50 up to about 23 µM;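 as to AC50: cells exposed to compound for 48 hours before the viability read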); settings: SU-DIPG-XIII viability, CellTiter-Glo ATP luminescence
# [11] = viability loss in pontine glioma line – cell-based, SU-DIPG-XXV, MIPE5.0, CellTiter-Glo, qHTS, dose response (AID 1347065; cut-off not given, nearly all actives have AC50 up to about 26 µM;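 also: cells exposed to compound for 48 hours before ATP readout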); settings: CellTiter-Glo ATP luminescence
# [12] = SU-DIPG-VI glioma cell viability, MIPE4.0 library, CellTiter-Glo luminescence, qHTS (AID 1347066; cut-off not given, nearly all actives have AC50 up to about 30 µM;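 also: cells exposed to compound for 48 hours before readout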); settings: CellTiter-Glo ATP luminescence
# [13] = modifiers of HSF1 nuclear foci, imaging, Selleck Cancer Library (AID 1347162; in the data active = plate-normalised HSF1 focus index below about 0.46); settings: human cells, at 10 µM; SSMD: measured here: HSF1 foci SSMD mean; cell count: measured here: cell number; plate-normalised HSF1 focus index: stronger effect = lower value
# [14] = stronger effect = lower value, cell number ratio, induced over uninduced
# [15] = measured here: relative caspase fold change +Dox/-Dox
# [16] = measured here: total cells with miR-34 induction, stronger effect = lower value
# [17] = measured here: total cells without miR-34 induction
# [18] = MELAS cybrid survival, CellTiter-Glo 48 h, stronger effect = higher value
# [19] = Rieske KO mouse fibroblast survival, CellTiter-Glo 72 h
structure (smiles),measurement,setting,value
O=C(O)CCNc1cc(N2CCc3ccccc3CC2)nc(-c2cccnc2)n1,outcome,[1],inactive
same,outcome,[2],inactive
same,outcome,[3],inactive
CCCOc1ccc(CCc2nc3cc(-c4c(C)noc4C)ccc3n2CCN2CCOCC2)cc1,outcome,[1],inactive
same,AC50,[2],20.9 µM (active)
same,outcome,[3],inactive
NS(=O)(=O)c1ccc(Cc2c(-c3cccc(-c4ccccc4)c3)nn(-c3nc(C(=O)O)cs3)c2CC2CC2)cc1,AC50,[1],23.5 µM (active)
same,AC50,[2],20.9 µM (active)
same,outcome,[3],inactive
CN1C[C@@H]2c3ccccc3Oc3ccc(Cl)cc3[C@H]2C1,outcome,[1],inactive
same,outcome,[2],inactive
same,outcome,[3],inactive
same,fold change,[4]; [14],0.885 (inactive)
same,fold change,[4]; [15],1.23
same,cell count,[4]; [16],6350
same,cell count,[4]; [17],7170
same,z-score,[5]; [18],-0.348 (inactive)
same,z-score,[5]; [19],0.514
CC(=O)C1CCC2C3CCC4=CC(=O)CCC4(C)C3CCC12C (centres undefined),outcome,[1],inactive
same,outcome,[2],inactive
same,outcome,[3],inactive
O=C(CCNC(=O)c1ccc(OC(F)(F)F)cc1)N[C@@H]1CCCc2ccccc21,AC50,[1],20.9 µM (active)
same,AC50,[2],8.33 µM (active)
same,outcome,[3],inactive
C[C@@H]1CC(=O)Nc2cccc(-c3ccc4c(c3)c(-c3cnn(C)c3)nn4C)c2N1,outcome,[1],inactive
same,outcome,[3],inactive
CNC(=O)c1cc(Oc2ccc3nc(N[C@@H]4CCCC[C@H]4O)sc3c2)ccn1,outcome,[1],inactive
same,outcome,[3],inactive
COc1ccc(Cl)c(Nc2ncnc3cc(OCC4CCN(C)CC4)c(OC)cc23)c1,AC50,[1],3.72 µM (active)
same,AC50,[2],20.9 µM (active)
same,outcome,[3],inactive
CC[C@H](Nc1ncnc2nc[nH]c12)c1oc2ccccc2c(=O)c1-c1cccc(F)c1,outcome,[1],inactive
same,outcome,[3],inactive
Cc1cc(CS(=O)(=O)c2ccccc2)cc(OCc2ccc(CN3CCC[C@@H]3CO)cc2)c1,AC50,[1],26.3 µM (active)
same,outcome,[2],inactive
same,outcome,[3],inactive
same,viability,"[6]; at 0.000305 µM, OCI-C5x cells, with rucaparib 10 µM, 100% = cells with rucaparib alone",111% (inactive)
same,viability,"[6]; at 0.000305 µM, OCI-C5x cells, without rucaparib",109% (inactive)
same,viability,"[6]; at 0.000305 µM, OCI-P5x cells, with rucaparib 20 µM, 100% = cells with rucaparib alone",97% (active)
same,viability,"[6]; at 0.000305 µM, OCI-P5x cells, without rucaparib",106% (inactive)
same,viability,"[6]; at 0.00122 µM, OCI-C5x cells, with rucaparib 10 µM, 100% = cells with rucaparib alone",113% (inactive)
same,viability,"[6]; at 0.00122 µM, OCI-C5x cells, without rucaparib",120% (inactive)
same,viability,"[6]; at 0.00122 µM, OCI-P5x cells, with rucaparib 20 µM, 100% = cells with rucaparib alone",103% (inactive)
same,viability,"[6]; at 0.00122 µM, OCI-P5x cells, without rucaparib",108% (inactive)
same,viability,"[6]; at 0.00488 µM, OCI-C5x cells, with rucaparib 10 µM, 100% = cells with rucaparib alone",111% (inactive)
same,viability,"[6]; at 0.00488 µM, OCI-C5x cells, without rucaparib",127% (inactive)
same,viability,"[6]; at 0.00488 µM, OCI-P5x cells, with rucaparib 20 µM, 100% = cells with rucaparib alone",99.4% (active)
same,viability,"[6]; at 0.00488 µM, OCI-P5x cells, without rucaparib",107% (inactive)
same,viability,"[6]; at 0.0195 µM, OCI-C5x cells, with rucaparib 10 µM, 100% = cells with rucaparib alone",116% (inactive)
same,viability,"[6]; at 0.0195 µM, OCI-C5x cells, without rucaparib",116% (inactive)
same,viability,"[6]; at 0.0195 µM, OCI-P5x cells, with rucaparib 20 µM, 100% = cells with rucaparib alone",107% (inactive)
same,viability,"[6]; at 0.0195 µM, OCI-P5x cells, without rucaparib",103% (inactive)
same,viability,"[6]; at 0.0781 µM, OCI-C5x cells, with rucaparib 10 µM, 100% = cells with rucaparib alone",123% (inactive)
same,viability,"[6]; at 0.0781 µM, OCI-C5x cells, without rucaparib",125% (inactive)
same,viability,"[6]; at 0.0781 µM, OCI-P5x cells, with rucaparib 20 µM, 100% = cells with rucaparib alone",99.2% (active)
same,viability,"[6]; at 0.0781 µM, OCI-P5x cells, without rucaparib",108% (inactive)
same,viability,"[6]; at 0.313 µM, OCI-C5x cells, with rucaparib 10 µM, 100% = cells with rucaparib alone",116% (inactive)
same,viability,"[6]; at 0.313 µM, OCI-C5x cells, without rucaparib",111% (inactive)
same,viability,"[6]; at 0.313 µM, OCI-P5x cells, with rucaparib 20 µM, 100% = cells with rucaparib alone",106% (inactive)
same,viability,"[6]; at 0.313 µM, OCI-P5x cells, without rucaparib",109% (inactive)
same,viability,"[6]; at 1.25 µM, OCI-C5x cells, with rucaparib 10 µM, 100% = cells with rucaparib alone",117% (inactive)
same,viability,"[6]; at 1.25 µM, OCI-C5x cells, without rucaparib",123% (inactive)
same,viability,"[6]; at 1.25 µM, OCI-P5x cells, with rucaparib 20 µM, 100% = cells with rucaparib alone",99.2% (active)
same,viability,"[6]; at 1.25 µM, OCI-P5x cells, without rucaparib",105% (inactive)
same,viability,"[6]; at 5 µM, OCI-C5x cells, with rucaparib 10 µM, 100% = cells with rucaparib alone",127% (inactive)
same,viability,"[6]; at 5 µM, OCI-C5x cells, without rucaparib",122% (inactive)
same,viability,"[6]; at 5 µM, OCI-P5x cells, with rucaparib 20 µM, 100% = cells with rucaparib alone",95.9% (active)
same,viability,"[6]; at 5 µM, OCI-P5x cells, without rucaparib",99.8% (active)
COCCOC(=O)N1CCN(S(=O)(=O)c2cc(F)c(Oc3ccc(Cl)cc3)c(F)c2)C(C(=O)NO)C1 (centres undefined),outcome,[1],inactive
same,AC50,[2],16.6 µM (active)
same,IC50,[3],20.9 µM (active)
Cc1ccc(NC(=O)Nc2cc(C(F)(F)F)ccc2F)cc1Nc1ccc2c(c1)NC(=O)/C2=C\c1ccc[nH]1,AC50,[7],18.7 µM (active)
same,AC50,[8],18.7 µM (active)
same,AC50,[9],4.18 µM (active)
same,AC50,[10],8.33 µM (active)
same,AC50,[11],6.61 µM (active)
same,AC50,[12],3.72 µM (active)
same,AC50,[2],10.5 µM (active)
same,IC50,[3],9.34 µM (active)
CNC(=O)[C@@H](NC(=O)[C@H](CC(C)C)[C@H](O)C(=O)NO)C(C)(C)C,AC50,[1],18.6 µM (active)
same,outcome,[3],inactive
same,SSMD,[13],3.3
same,cell count,[13],6770
same,plate-normalised HSF1 focus index,[13],1.2 (inactive)
Cc1cn([C@@H]2C[C@@H](O)[C@H](CO)O2)c(=O)[nH]c1=O,outcome,[7],inactive
same,outcome,[8],inactive
same,outcome,[9],inactive
same,outcome,[10],inactive
same,outcome,[11],inactive
same,outcome,[12],inactive
same,outcome,[2],inactive
same,outcome,[3],inactive
C[C@@]12C(=O)OC(=O)[C@@]1(C)C1CCC2O1,AC50,[7],1.66 µM (active)
same,AC50,[8],2.64 µM (active)
same,AC50,[9],1.48 µM (active)
Nc1ncnc2c1c(-c1cccc(OCc3ccccc3)c1)cn2C1CC(CN2CCCC2)C1 (centres undefined),AC50,[7],16.6 µM (active)
same,AC50,[8],20.9 µM (active)
same,AC50,[9],20.9 µM (active)
same,AC50,[10],1.18 µM (active)
same,AC50,[11],0.934 µM (active)
same,AC50,[12],1.18 µM (active)
same,AC50,[2],18.6 µM (active)
same,IC50,[3],4.68 µM (active)
same,fold change,[4]; [14],1.06 (inactive)
same,fold change,[4]; [15],0.675
same,cell count,[4]; [16],1510
same,cell count,[4]; [17],1430
same,z-score,[5]; [18],-0.449 (inactive)
same,z-score,[5]; [19],0.635
